Screens: PubChem, National Center for Advancing Translational Sciences (NCATS)
Pf growth 96h – inhibits malaria parasite growth, 96 h | hit rate 6.9% among 320,000 | P. falciparum luciferase reporter growth, 96 h | Potency, µM (series often up to 28.7 µM), without a hit: at the top dose activity change, negative = inhibition, actives largely listed as inhibitors | AID 504834; also: potency is read from the fitted curve at half-maximal effect
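Infected RBCs, 2% Hct / 0.05% parasitemia final; luciferase-reporter P. falciparum; cpd 96 h, 37 C, 5% CO2; luciferase detection reagent; luminescence.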
Pf growth 48h – P. falciparum growth inhibition at 48 hours (one generation); P. falciparum luciferase growth in erythrocytes, 48 h; Potency, µM (highest dose often 28.7 µM), for the others: top-dose activity change, negative = inhibition, hits mostly inhibitors; hit rate 5.9% among 310,000; AID 504832; also: potency is read from the fitted curve at half-maximal effect
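Parasite viability was followed by luminescence of a genomically integrated firefly luciferase. Cultures held 0.1% parasitemia at 2% hematocrit (final), incubated under 5% CO2 at 37 C.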
LASV entry inh – inhibitors of Lassa virus binding or cell entry | Lassa virus pseudotype entry inhibition, cell reporter | Potency, µM (doses to about 37.9 µM), for the others: at the highest dose activity change, negative = inhibition, actives largely listed as inhibitors | hit rate 1.2% among 300,000 | AID 540256; calls by dose curve; tested in HEK293 cells; also: potency is read from the fitted curve at half-maximal effect; nearly all actives have a fitted effect of over 50% in size
MARV entry inh – Marburg virus entry inhibition | hit rate 1.8% among 300,000 | Potency, µM (series often up to 37.8 µM), for the others: top-dose activity change, negative = inhibition, usual class: inhibitors | Marburg virus pseudotyped entry inhibition, cell reporter; calls by dose curve; tested in HEK293 cells; also: potency is read from the fitted curve at half-maximal effect
HCV inh – blocks hepatitis C virus; Huh7.5.1 HCVcc-Cre infection, luciferase reporter, 44 h; Potency, µM (top dose mostly 41.8 µM), without a hit: at the top dose activity change, negative = inhibition, usual class: inhibitors; hit rate 3.4% among 340,000; AID 651820; also: potency is read from the fitted curve at half-maximal effect
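Infectious HCV cell culture screen: compound-treated cells (1,000/well, pre-plated 4 h) are infected with HCVcc-Cre at roughly 0.5 moi and grown 44 h. Infection is quantified by luciferase signal after 15 min substrate incubation at room temperature.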
HCMV inh – blocks human cytomegalovirus replication. HFF cells, HCMV-luciferase reporter, 72 h; stronger effect = lower value. hit rate 4.5% among 410,000. activity change, negative = inhibition, % at 57.5 µM. AID 1259415; in the data active = activity change below about -60%; inconclusive = no clear call, values can overlap the other calls; inactive = above about -39%
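Steps: HFFs plated, 16 h 37C; compounds added; HCMV-luciferase added to MOI 1 PFU/cell; 72 h 37C; OneGlo reagent, 5 min room temperature; luminescence read, normalized to controls.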
* = called active by the depositor; ? = inconclusive; . = not tested or not shown; ! = a repeat was not active; [ ] = remark or other dose. Hits are enriched below; roughly 14% of the tested compounds scored in any of these assays. Unless noted, calls follow the shape of the dose curve; as a rule, active = well fitted inhibition curve with a large enough effect; inconclusive = small, poorly fitted or top-dose-only effect, or another doubt; inactive = no such curve, though single readings can be large or run the other way. % is scaled to controls: 0 for no effect and ±100 for the full control effect.

SMILES	Pf growth 96h	Pf growth 48h	LASV entry inh	MARV entry inh	HCV inh	HCMV inh
CC1CN(CC(O)COC2CCC(C(C)(C)C)CC2)CC(C)O1 (stereo not drawn)	?	-23%	26%[46.1 µM]	?	-7%	-38
CC(=O)NC(NC(=S)Nc1ccc(S(N)(=O)=O)cc1)C(Cl)(Cl)Cl (stereo not drawn)	-13%	-8%	.	.	13%	18
COc1cc(-c2nc3ccc(C)cn3c2NCc2ccccc2)ccc1SC1CCCCC1	4.7µM*	?	.	.	-24%	1
Cn1cnc(S(=O)(=O)N2CCCC(c3cc(C(=O)Nc4ccc(F)c(Cl)c4)no3)C2)c1 (stereo not drawn)	.	.	.	.	.	-28
O=C(Nc1ccc2c(c1)OCCO2)C(c1ccnc2ccccc12)N1CCC(Cc2ccccc2)CC1 (stereo not drawn)	.	.	.	.	.	-1
Cc1cccc(CSc2nnc3[nH]c(=O)cc(-c4ccccc4)n23)c1	.	.	?	.	.	3
Cc1cc(Cl)ccc1NC(=O)C1CCCN1C(=O)c1cccs1 (stereo not drawn)	27%	-2%	-11%	-2%	4%	-14
Cc1ccccc1CSc1nc2ccsc2c(=O)n1CCC(C)C	.	.	28%[46.1 µM]	.	.	20
CN1C(=O)C2(c3ccccc31)N(c1cccc(F)c1)C(=O)CS2(=O)=O (stereo not drawn)	.	.	?	.	.	27
COc1cnc(-c2ccccn2)nc1Oc1ccccc1Cl	2.6µM*	7.4µM*	-6%	10%	?	-25
CCc1nc2ccc(C(=O)N3CCN(S(=O)(=O)CC)CC3)cn2c1N(C)C(=O)c1cccc(OC)c1	.	.	.	.	.	-18
O=C(O)CN1CCN(Cc2ccc(F)cc2Cl)C1=O	8.3µM*	?	-2%	8%	15%	-4
CC(Oc1ccc2c3c(c(=O)oc2c1)CCCC3)C(=O)NC1CC(C)(C)NC(C)(C)C1 (stereo not drawn)	9.3µM*	15µM*	.	.	?	-18
CCCSc1nnc(NC(=O)Cc2coc3cc(C)ccc23)s1	.	.	-7%[46.1 µM]	6%[46.1 µM]	.	20
O=C(Cc1cccs1)Nc1nc(-c2ccc(F)c(F)c2)cs1	?	?	?	-1%[46.1 µM]	?	16
COc1ccc(NC(=O)COc2ccc(S(=O)(=O)N3CCOCC3)cc2C)cc1OC	?	-3%	.	-7%[46.1 µM]	?	?
COc1cc2c(cc1NC(=O)CN1C(=O)NC3(CCc4ccccc43)C1=O)oc1ccccc12 (stereo not drawn)	?	.	?	12µM*	?	-33
COc1ccc(S(=O)(=O)N2CCSC2c2ccc(OC)c(OC)c2)cc1 (stereo not drawn)	102%	?	-28%	2%	7%	-62*
COc1cccc(C2C(C#N)=C(N)OC3=C2C(=O)CC(c2ccco2)C3)c1OCc1ccc(F)cc1 (stereo not drawn)	65%	6.6µM*	?	16µM*!	?	-5
CCC(=O)Oc1ccc(C(=O)Nc2ccc3c(c2)OCO3)cc1	1%	118%	?	?	14%	-103*
C=C(C)CSc1nc2nc(C)cc(C)n2n1	8%	17%	22%	11%	-5%	18
NC(=O)[C@H]1CC2(CC(c3cccc(NC(=O)CC(c4ccccc4)c4ccccc4)c3)=NO2)CN1C(=O)CC(c1ccccc1)c1ccccc1 (stereo partly drawn)	?	12µM*	.	.	-20%	-33
Nc1ncnc2oc(-c3ccco3)c(-c3ccco3)c12	?	-3%	-14%	?	11µM*	-39
Cc1ccccc1NC(=O)Nc1ccc2c(c1)CCC2	-20%	94%	.	.	-16%	174
O=C1C[C@@H](c2ccccc2)[C@H](c2ccc(Br)cc2)O1	.	.	.	-17%[14.2 µM]	.	.
SMILES	Pf growth 96h	Pf growth 48h	LASV entry inh	MARV entry inh	HCV inh	HCMV inh
COc1ccc2c(c1)C(C)=CC(C)(C)N2C(=O)C(C)N1C(=O)c2ccccc2C1=O (stereo not drawn)	.	-10%	?	-25%	13%	.
O=C(NCc1cccs1)c1ccc2c(c1)sc1nc(-c3ccccc3)cn12	.	.	10%[46.1 µM]	.	.	.
CCCNC(=O)N1[C@H](c2ccc(C)s2)[C@@H](C)C(=O)[C@@H](C)[C@@H]1c1ccc(C)s1	.	.	-4%[46.1 µM]	2%[46.1 µM]	.	-15
O=C1CCc2cc(S(=O)(=O)NCCC(=O)N3CCN(c4cccc(Cl)c4)CC3)ccc2N1	10µM*	?	?	-8%	?	?
COc1ccc(-c2[nH]nc3nc(N4CCN(C(=O)c5ccoc5)CC4)cc(C(F)(F)F)c23)cc1	.	.	.	.	.	-77*
O=C(COc1ccccc1[N+](=O)[O-])OCC(=O)c1ccc(Br)s1	.	.	8%[46.1 µM]	-11%[46.1 µM]	14%	26
O=c1[nH]c(SCc2ccc([N+](=O)[O-])cc2)nc2[nH]ncc12	7.4µM*	?	1%[46.1 µM]	34%[46.1 µM]	15%	-11
COC(=O)C1=C(C)N(Cc2ccc(C)cc2)C(=O)/C1=C\c1cc(OC)c(OC)c(OC)c1	34%	10µM*	?	?	?	67
COc1ccccc1/C=C(/C(=O)OCC(=O)Nc1ccccc1C)c1ccccc1	-4%	-18%	?	0%	-4%	-62*
CCC[C@@H]1O[C@@H]2C[C@@H]3[C@H]4CCC5=CC(=O)C=C[C@@]5(C)[C@H]4[C@H](O)C[C@@]3(C)[C@@]2(C(=O)CO)O1	4.8µM*	11µM*	.	.	.	.
Cc1cccc(Nc2c([N+](=O)[O-])c(=O)n(C)c3ccccc23)c1	10µM*	15µM*	-17%	-8%	?	10
Cc1ccc(N(CC(=O)N/N=C/c2ccc(OC3CSC3)cc2)S(=O)(=O)c2ccccc2)cc1	-1%	?	?	?	?	14
C#CCOCCOCCOCCNc1nc(N2CCOCC2)nc(N2CCN(C(=O)[C@H](C)n3cc(CCCN=C(N)N)nn3)CC2)n1	-23%	19%	5%	2%	?	-2
COC(=O)C1=C(C)NC(C)=C(C(=O)OCC2CCCO2)C1c1cccc(Br)c1 (stereo not drawn)	?	9.3µM*	-11%	9%	-9%	-5
CCCc1nc2ccc(NC(=O)c3ccccc3OC)cn2n1	.	.	.	.	.	-13
O=C(Nc1ccc(Cl)c(Cl)c1)c1ccc2c(c1)OCO2	-14%	250%	-28%[46.1 µM]	?	-21%	30
CC(C)(C)CC(=O)Nc1ccccc1N1CCN(c2ccc(F)cc2)CC1	24%	?	?	7.9µM*	0%	-11
CCCNS(=O)(=O)c1ccc(NC(=O)c2ccccn2)cc1	10µM*	77%	?	?	-8%	99
O=C(N/N=C/c1ccc2c(c1)OCO2)c1ccc(COc2cccc3cccnc23)cc1	?	?	.	.	13µM*	7
CCn1c(NC(=O)c2cccc(Cn3cc(Cl)cn3)c2)nc2ccccc21	?	10µM*	.	.	14µM*	-68*
COc1ccc(C(=O)CC(Nc2ccc([N+](=O)[O-])cc2)c2ccc(Cl)cc2)cc1 (stereo not drawn)	9.3µM*	3.3µM*	?	?	?	-88*
